Experimental data taken from the antibiotic and cytotoxicity screens of Wong et al. (2023).
The campaign covered roughly 39,000 compounds. About 3,300 (8.5%) were called active. For the sample, actives were picked, then their nearest neighbours and some compounds at random.

tested on: HepG2; assay: cytotoxicity call (relative viability < 0.9); conditions: 10 µM

| SMILES | cytotoxicity call |
| --- | --- |
| COc1ccc(NC(=O)Nc2ccc3c(c2)C(=O)N([C@H](C)CO)C[C@H](C)[C@@H](CN(C)Cc2ccccc2)OCCCC[C@@H](C)O3)cc1 | inactive |
| C[C@@H]1CCCCO[C@H](CN(C)Cc2ccncc2)[C@@H](C)CN([C@H](C)CO)C(=O)c2cc(NC(=O)C3CCCCC3)ccc2O1 | inactive |
| COc1ccc(-c2cnc3c(c2)C(=O)N([C@@H](C)CO)C[C@H](C)[C@@H](CN(C)C(=O)Cc2ccccn2)O3)cc1 | inactive |
| C[C@H](CO)N1C[C@H](C)[C@@H](CN(C)C(=O)Nc2ccccc2)Oc2ccc(NC(=O)CCCCCC(=O)Nc3ccccc3N)cc2CC1=O | inactive |
| C[C@H]1CN([C@@H](C)CO)C(=O)Cc2cc(NC(=O)Nc3ccc(C(F)(F)F)cc3)ccc2O[C@@H]1CN(C)Cc1ccc(Cl)c(Cl)c1 | inactive |
| C[C@@H]1CCCCO[C@H](CN(C)C(=O)Cc2ccccc2)[C@@H](C)CN([C@H](C)CO)C(=O)c2cc(NC(=O)Cc3ccccc3)ccc2O1 | inactive |
| Cc1ccc(S(=O)(=O)Nc2ccc3c(c2)C(=O)N([C@H](C)CO)C[C@H](C)[C@@H](CN(C)C(=O)Nc2ccc4c(c2)OCO4)OCCCC[C@@H](C)O3)cc1 | inactive |
| C[C@H]1CCCCO[C@@H](CN(C)Cc2ccc(C(F)(F)F)cc2)[C@@H](C)CN([C@@H](C)CO)C(=O)c2cc(NC(=O)C3CCCCC3)ccc2O1 | inactive |
| C[C@@H]1CCCCO[C@H](CN(C)Cc2ccncc2)[C@H](C)CN([C@@H](C)CO)C(=O)c2cc(NC(=O)Nc3ccc4c(c3)OCO4)ccc2O1 | inactive |
| Cc1noc(C)c1NC(=O)Nc1ccc2c(c1)CC(=O)N([C@H](C)CO)C[C@@H](C)[C@H](CN(C)Cc1ccc(-c3ccccc3)cc1)O2 | inactive |
| O=C(CN1CCOCC1)N[C@H]1CC[C@@H](CCNC(=O)Nc2cc(F)ccc2F)O[C@H]1CO | inactive |
| Cc1noc(C)c1S(=O)(=O)N(C)C[C@H]1OCCCC[C@H](C)Oc2ccc(NS(C)(=O)=O)cc2C(=O)N([C@@H](C)CO)C[C@@H]1C | inactive |
| Cc1noc(C)c1NC(=O)Nc1ccc2c(c1)C(=O)N([C@H](C)CO)C[C@H](C)[C@@H](CN(C)S(=O)(=O)c1ccc(F)cc1)OCCCC[C@@H](C)O2 | inactive |
| O=C(C[C@@H]1C[C@@H]2c3cc(NC(=O)c4ccc5c(c4)OCO5)ccc3O[C@@H]2[C@H](CO)O1)NCc1ccc(Oc2ccccc2)cc1 | active |
| C[C@@H]1CN([C@H](C)CO)C(=O)c2cccc(NC(=O)C3CCCCC3)c2O[C@@H]1CN(C)S(=O)(=O)c1cn(C)cn1 | inactive |
| C[C@H]1CN([C@@H](C)CO)C(=O)CCCn2cc(nn2)CO[C@H]1CN(C)Cc1ccc(C(=O)Nc2ccccc2N)cc1 | inactive |
| C[C@@H]1CCCCO[C@@H](CN(C)S(=O)(=O)c2cccs2)[C@@H](C)CN([C@H](C)CO)C(=O)c2cc(NC(=O)Nc3ccc(F)cc3)ccc2O1 | inactive |
| CCOC(=O)c1cc2c(c(-c3ccccc3)n1)[C@@H](CCO[Si](C)(C)C(C)(C)C)N([S@](=O)C(C)(C)C)C2 | inactive |
| C[C@H](CO)N1C[C@H](C)[C@@H](CN(C)C(=O)Nc2ccc3c(c2)OCO3)OCCCC[C@H](C)Oc2ccc(NC(=O)Nc3cccc4ccccc34)cc2C1=O | inactive |
| CO[C@@H]1CN(C)C(=O)c2cc(NS(C)(=O)=O)ccc2OC[C@H](C)N(C(=O)CN(C)C)C[C@@H]1C | inactive |
| CCc1ccc(Nc2c3c(nc4ccccc24)CCCC3)cc1 | active |

| SMILES | cytotoxicity call |
| --- | --- |
| C[C@@H]1CN([C@@H](C)CO)C(=O)Cc2cc(NC(=O)Nc3ccc4c(c3)OCO4)ccc2O[C@H]1CN(C)S(C)(=O)=O | inactive |
| CCNC(=O)[C@@H]1CCCN1C(=O)[C@H](CCCN=C(N)N)NC(=O)[C@H](CC(C)C)NC(=O)[C@@H](Cc1c[nH]c2ccccc12)NC(=O)[C@H](Cc1ccc(O)cc1)NC(=O)[C@H](CO)NC(=O)[C@H](Cc1c[nH]c2ccccc12)NC(=O)[C@H](Cc1c[nH]cn1)NC(=O)[C@@H]1CCC(=O)N1 | inactive |
| C[C@@H]1CN([C@H](C)CO)C(=O)c2cc(NS(=O)(=O)c3ccc(F)cc3)ccc2O[C@H]1CN(C)Cc1ccc(-c2ccccc2)cc1 | active |
| CC(=O)O[C@@H]1[C@@H](O)C[C@@]2(C)[C@@H](CC[C@@H](C)[C@@]23Cc2c(O)cc4c(c2O3)CN([C@@H](CCC(=O)O)C(=O)O)C4=O)C1(C)C | inactive |
| COc1ccc2c3c([nH]c2c1)[C@H](CO)N(Cc1ccccc1)C[C@]13CCN(CC1)C(=O)Nc1cccc(c1)F | inactive |
| CN(C)c1ncnc2c1ncn2[C@H]1O[C@@H](CO)[C@@H](N)[C@@H]1O | active |
| COc1ccc(C#Cc2ccc3c(c2)O[C@H](CN(C)C(=O)c2ccccn2)[C@H](C)CN([C@@H](C)CO)S3(=O)=O)cc1 | active |
| C[N+](C)(C)CCCC[C@@H]1NC(=O)[C@H]2C[C@@H](C(=O)NCc3ccc(F)cc3)[C@@H](c3ccc(O)cc3)N2C1=O | inactive |
| C[C@H]1CN([C@@H](C)CO)C(=O)c2cccc(NC(=O)Nc3ccc(F)cc3)c2O[C@H]1CN(C)CC1CCCCC1 | inactive |
| O=c1cc[nH]c(C(F)(F)F)n1 | inactive |
| C[C@@H]1CN([C@H](C)CO)C(=O)c2cccc(NC(=O)Nc3ccc(C(F)(F)F)cc3)c2O[C@@H]1CN(C)S(=O)(=O)c1ccc(Cl)cc1 | inactive |
| CCCN(C)C[C@@H]1OCCCC[C@@H](C)Oc2ccc(NC(=O)CCC(F)(F)F)cc2C(=O)N([C@H](C)CO)C[C@@H]1C | inactive |
| COc1cccc(OC)c1OCCNCCO | inactive |
| CCS(=O)(=O)N1CCO[C@]2(COCCN(c3cncnc3)C2)C1 | inactive |
| CC(C)NC(=O)Nc1ccc2c(c1)C(=O)N(C)[C@H]1CC[C@H](CC(=O)NCc3ccc(F)cc3)O[C@@H]1CO2 | inactive |
| COc1ccc(S(=O)(=O)Nc2ccc3c(c2)C(=O)N([C@@H](C)CO)C[C@@H](C)[C@H](CN(C)C(=O)Nc2c(C)noc2C)OCCCC[C@@H](C)O3)cc1 | inactive |
| C[C@H]1CCCCO[C@@H](CN(C)S(=O)(=O)c2ccc(F)cc2)[C@@H](C)CN([C@@H](C)CO)C(=O)c2cc(NC(=O)NC3CCCCC3)ccc2O1 | inactive |
| CCN1CCCC1CNC(=O)c1cc(S(=O)(=O)CC)c(N)cc1OC (centres undefined) | active |
| C[C@H]1CN([C@@H](C)CO)C(=O)c2cc(NC(=O)CCCN(C)C)ccc2O[C@H]1CN(C)S(=O)(=O)c1ccccc1 | inactive |
| O=c1[nH]nc2ccccn12 | inactive |
| O=C(C[C@@H]1C[C@H]2c3cc(NC(=O)c4ccc5c(c4)OCO5)ccc3O[C@H]2[C@@H](CO)O1)NCc1ccccn1 | inactive |

| SMILES | cytotoxicity call |
| --- | --- |
| Cc1ccc(S(=O)(=O)Nc2ccc3c(c2)C(=O)N([C@@H](C)CO)C[C@@H](C)[C@@H](CN(C)CC2CC2)O3)cc1 | inactive |
| COc1ccc(C(C)(C)N)cc1OC | inactive |
| Cc1noc(C)c1S(=O)(=O)Nc1ccc2c(c1)C(=O)N([C@@H](C)CO)C[C@H](C)[C@@H](CN(C)Cc1ccc(C(=O)Nc3ccccc3N)cc1)OCCCC[C@@H](C)O2 | inactive |
| CN1CCN(C(=O)C[C@H]2CC[C@@H]3[C@H](COC[C@@H](O)CN3S(=O)(=O)c3cccc(Cl)c3)O2)CC1 | inactive |
| CC(=O)NCCCC[C@@H]1NC(=O)[C@@H]2C[C@H](C(=O)NCCCCCCN(C)C)[C@H](c3ccc(O)cc3)N2C1=O | inactive |
| C[C@@H]1CCCCO[C@H](CN(C)Cc2ccc(Cl)c(Cl)c2)[C@H](C)CN([C@@H](C)CO)C(=O)c2cc(NC(=O)Nc3ccccc3)ccc2O1 | active |
| C[C@H]1CN([C@@H](C)CO)C(=O)Cc2cc(NC(=O)Nc3ccc(C(F)(F)F)cc3)ccc2O[C@@H]1CN(C)C(=O)Nc1ccc(C(F)(F)F)cc1 | inactive |
| C[C@@H]1CCCCO[C@@H](CN(C)Cc2ccncc2)[C@@H](C)CN([C@@H](C)CO)C(=O)c2cc(NC(=O)C3CCCCC3)ccc2O1 | inactive |
| C=CCN1C(=O)[C@@]2(O[C@@H](CCn3cc([C@H](O)c4ccccc4)nn3)[C@H]([Si](C)(C)c3ccc(OC)cc3)[C@H]2C)c2cc(N3C(=O)c4cccc5cccc3c45)ccc21 | inactive |
| C[C@H](CO)N1C[C@H](C)[C@H](CN(C)Cc2ccc(Cl)c(Cl)c2)Oc2ccc(NC(=O)Nc3ccc(C(F)(F)F)cc3)cc2C1=O | active |
| CC(C)NC(=O)N(C)C[C@H]1Oc2ccc(NC(=O)Cc3ccccc3)cc2CC(=O)N([C@@H](C)CO)C[C@H]1C | inactive |
| O=C(Nc1cccc(C(F)(F)F)c1)c1ccc2ccccc2c1 | active |
| Cc1noc(C)c1NC(=O)N(C)C[C@H]1Oc2ccc(NC(=O)NC(C)C)cc2C(=O)N([C@H](C)CO)C[C@H]1C | inactive |
| COc1ccc(NC(=O)Nc2ccc3c(c2)C(=O)N([C@@H](C)CO)C[C@H](C)[C@H](CN(C)C(=O)C2CCCCC2)OCCCC[C@H](C)O3)cc1 | active |
| Cc1ccc(S(=O)(=O)N(C)C[C@@H]2Oc3ccc(NS(=O)(=O)c4cn(C)cn4)cc3CC(=O)N([C@H](C)CO)C[C@H]2C)cc1 | inactive |
| C[C@H]1CN([C@@H](C)CO)C(=O)c2cccc(NC(=O)Nc3ccc4c(c3)OCO4)c2O[C@H]1CN(C)Cc1ccc(Oc2ccccc2)cc1 | active |
| Cc1ccc(S(=O)(=O)N(C)C[C@H]2OCCCC[C@@H](C)Oc3ccc(NC(=O)NC4CCCCC4)cc3C(=O)N([C@H](C)CO)C[C@@H]2C)cc1 | inactive |
| C[C@@H]1CN([C@H](C)CO)C(=O)c2cc(NC(=O)Nc3ccc(C(F)(F)F)cc3)ccc2O[C@@H]1CN(C)Cc1ccc2c(c1)OCO2 | active |
| C[C@@H]1CN([C@H](C)CO)C(=O)c2cc(NS(=O)(=O)c3cn(C)cn3)ccc2O[C@@H]1CN(C)S(C)(=O)=O | inactive |
| C[C@@H]1CCCCO[C@H](CN(C)Cc2ccc(C(F)(F)F)cc2)[C@H](C)CN([C@@H](C)CO)C(=O)c2cc(NC(=O)c3ccncc3)ccc2O1 | inactive |
| COc1ccc(NC(=O)Nc2ccc3c(c2)C(=O)N([C@H](C)CO)C[C@@H](C)[C@H](CN(C)C(=O)C2CCCCC2)OCCCC[C@@H](C)O3)cc1 | active |
